The source made the active and inactive calls.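 The calls were made as follows, unless noted: active = compounds that lower survival of HCT116 colon cancer cells in the luminescence readout, no numeric limit stated; inactive = the rest.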
Experiments:
[1] = stimulators of nuclear beta-catenin in C2C12, primary screen, imaging, WNT3A-conditioned medium, mouse C2C12, NPC library (AID 1117326; in the data active = nuclear beta-catenin stimulation mostly above about 4.2%, no sharp cut-off; inactive = mostly below about 10%; also: reference of the scale not given here); conditions: stronger effect = higher value
[2] = stimulators of insulin release from INS-1E, primary screen, cell-based, 5 mM glucose, NPC library (AID 1117329;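 active = compound raises insulin release from rat beta cells at 5 mM glucose, no numeric limit stated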; also: reference of the scale not given here); conditions: rat INS-1E insulin secretion, at 10 µM, stronger effect = higher value
[3] = growth inhibition of GSK3B-pretreated HCT116 cells – cell-based, CellTiter-Glo, 0.2 to 20 µM (AID 1117336;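 active = compounds lowering colon cancer cell viability after pretreatment blocking the GSK3B kinase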); conditions: HCT116 viability after GSK3B inhibitor, at 20 µM, stronger effect = higher value
[4] = inhibition of endothelial tube formation, primary screen, imaging, VEGF stimulated, CD31 staining, tube area, NPC library (AID 1117340;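 active = compound that reduces growth-factor-driven endothelial tube area in a mixed cell culture, no cutoff stated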); conditions: VEGF-stimulated ADSC/ECFC co-culture, at 10 µM, stronger effect = higher value
[5] = glucagon-like peptide 1 release enhancers, primary assay, NCI-H716 cell line, NPC library (AID 1117341;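 active = compound raises GLP1 secretion from the human gut endocrine cells, with no numeric limit stated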; also: reference of the scale not given here); conditions: NCI-H716 cells, at 10 µM, stronger effect = higher value
[6] = HCT116 colon cancer cell growth inhibition, primary screen, CellTiter-Glo luminescence, NPC library (AID 1117342); conditions: at 20 µM (top of the series)
[7] = CellTiter-Glo luminescent readout of SW480 viability loss, NPC library primary (AID 1117343;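 active = compounds that lower viability of the colon cancer cells in the luminescence readout, with no numeric limit stated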); conditions: CellTiter-Glo luminescence; at 20 µM (top of the series)
[8] = decreased DLD-1 cellular survival, CellTiter-Glo luminescent readout, NPC compound collection, primary HTS (AID 1117346;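 active = compounds that lower survival of DLD-1 colon cancer cells in the luminescence readout, no cutoff given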); conditions: DLD-1 viability, CellTiter-Glo luminescence; at 20 µM (top of the series)

O=C1CCC(C(=O)O)N1 (stereo not given)
inactive: nuclear beta-catenin stimulation ([1]; at 10 µM) -1.2% | insulin secretion stimulation [2] 2.6% | viability decrease [3] -7.5% | tube area decrease [4] 6.4% | GLP1 secretion stimulation [5] -3.6% | inhibition of viability [6] 2.4% | viability decrease (inhibition) [7] -1.5% | viability decrease (inhibition) [8] -4%
2.3%: nuclear beta-catenin stimulation ([1]; stimulation, at 2 µM)

CN=C(N)NC(=O)Nc1c(C)cccc1C
active: viability decrease (inhibition) [7] -1.5%
inactive: nuclear beta-catenin stimulation ([1]; at 10 µM) -1.8% | insulin secretion stimulation [2] -1.2% | viability decrease [3] -12.4% | tube area decrease [4] -1.8% | GLP1 secretion stimulation [5] -0.6% | inhibition of viability [6] 11.3% | viability decrease (inhibition) [8] -0.9%
-0.4%: nuclear beta-catenin stimulation ([1]; stimulation, at 2 µM)

CC(O)COc1ccccc1 (stereo not given)
inactive: nuclear beta-catenin stimulation ([1]; at 10 µM) -0.1% | insulin secretion stimulation [2] -0.2% | viability decrease [3] -28.5% | tube area decrease [4] 11.1% | GLP1 secretion stimulation [5] 0.5% | inhibition of viability [6] -11.1% | viability decrease (inhibition) [7] -146% | viability decrease (inhibition) [8] -19.2%
1.5%: nuclear beta-catenin stimulation ([1]; stimulation, at 2 µM)

CCCCC[C@H](O)C=C[C@H]1[C@H](O)CC(=O)[C@H]1CC=CCCCC(=O)O
-0.7%: nuclear beta-catenin stimulation ([1]; stimulation, at 2 µM)
inactive: nuclear beta-catenin stimulation ([1]; at 10 µM) 0.5% | insulin secretion stimulation [2] 1.7% | viability decrease [3] -18.4% | tube area decrease [4] 28.7% | GLP1 secretion stimulation [5] 3.8% | inhibition of viability [6] -14.5% | viability decrease (inhibition) [7] 25.3% | viability decrease (inhibition) [8] -48.6%

CC(NC(CCc1ccccc1)C(=O)O)C(=O)N1C(=O)N(C)CC1C(=O)O (stereo not given)
inactive: nuclear beta-catenin stimulation ([1]; at 10 µM) -1.2% | insulin secretion stimulation [2] 5.3% | viability decrease [3] -39.7% | tube area decrease [4] 6% | GLP1 secretion stimulation [5] -5.4% | inhibition of viability [6] 2.8% | viability decrease (inhibition) [7] 4.5% | viability decrease (inhibition) [8] -6%
1.8%: nuclear beta-catenin stimulation ([1]; stimulation, at 2 µM)

CCN(CC)S(=O)(=O)c1ccc(C(=O)O)cc1
inactive: nuclear beta-catenin stimulation ([1]; at 10 µM) 1.6% | insulin secretion stimulation [2] -2.1% | viability decrease [3] -8.6% | tube area decrease [4] 8.6% | GLP1 secretion stimulation [5] -3.2% | inhibition of viability [6] -14.7% | viability decrease (inhibition) [7] 40% | viability decrease (inhibition) [8] 7.45%
0.7%: nuclear beta-catenin stimulation ([1]; stimulation, at 2 µM)

N[C@H](Cc1c[nH]c2ccccc12)C(=O)O
inactive: nuclear beta-catenin stimulation ([1]; at 10 µM) 0.6% | insulin secretion stimulation [2] 2.7% | viability decrease [3] 6.2% | tube area decrease [4] 1.5% | GLP1 secretion stimulation [5] -2.5% | inhibition of viability [6] -1.87% | viability decrease (inhibition) [7] 6.5% | viability decrease (inhibition) [8] 1.8%
1%: nuclear beta-catenin stimulation ([1]; stimulation, at 2 µM)

O=C(/C=C/c1ccc(O)c(O)c1)O[C@@H]1C[C@@](OC(=O)/C=C/c2ccc(O)c(O)c2)(C(=O)O)C[C@@H](O)[C@@H]1O
inactive: nuclear beta-catenin stimulation ([1]; at 10 µM) 0.7% | insulin secretion stimulation [2] -0.6% | viability decrease [3] -72.8% | tube area decrease [4] 8.1% | GLP1 secretion stimulation [5] 3.7% | inhibition of viability [6] 6.6% | viability decrease (inhibition) [7] 6.5% | viability decrease (inhibition) [8] -13.6%
0.9%: nuclear beta-catenin stimulation ([1]; stimulation, at 2 µM)

Cc1ccccc1C(=O)N1CC/C(=N\OS(=O)(=O)O)c2ccc(Cl)cc21
-1.3%: nuclear beta-catenin stimulation ([1]; stimulation, at 2 µM)
inactive: nuclear beta-catenin stimulation ([1]; at 10 µM) 0.7% | insulin secretion stimulation [2] 3.05% | viability decrease [3] 19.7% | tube area decrease [4] -2.3% | GLP1 secretion stimulation [5] 3.1% | inhibition of viability [6] 1.4% | viability decrease (inhibition) [7] -15.6% | viability decrease (inhibition) [8] -6.4%

O=C1CCC(=O)N1CO
inactive: nuclear beta-catenin stimulation ([1]; at 10 µM) -2.4% | insulin secretion stimulation [2] 3.1% | viability decrease [3] -0.6% | tube area decrease [4] -5.1% | GLP1 secretion stimulation [5] -1.4% | inhibition of viability [6] 1.8% | viability decrease (inhibition) [7] 9.6% | viability decrease (inhibition) [8] -2.7%
-0.7%: nuclear beta-catenin stimulation ([1]; stimulation, at 2 µM)

COc1ccccc1N1CCN(CC(O)COc2cc(OC)c(OC)c(OC)c2)CC1 (stereo not given)
0.4%: nuclear beta-catenin stimulation ([1]; stimulation, at 2 µM)
active: tube area decrease [4] 56.8%
inactive: nuclear beta-catenin stimulation ([1]; at 10 µM) 0.2% | insulin secretion stimulation [2] 1.5% | viability decrease [3] 16.1% | GLP1 secretion stimulation [5] 4.5% | inhibition of viability [6] 20.9% | viability decrease (inhibition) [7] -2.1% | viability decrease (inhibition) [8] 8.5%

O[C@@H]1CO[C@H]2[C@@H]1OC[C@@H]2O
active: viability decrease (inhibition) [7] 51.8%
1%: nuclear beta-catenin stimulation ([1]; stimulation, at 2 µM)
inactive: nuclear beta-catenin stimulation ([1]; at 10 µM) 1% | insulin secretion stimulation [2] -2% | viability decrease [3] 2.15% | tube area decrease [4] 16.5% | GLP1 secretion stimulation [5] 1.1% | inhibition of viability [6] -9.1% | viability decrease (inhibition) [8] -4.4%

Nc1c(N=Nc2ccc(-c3ccc(N=Nc4cc(S(=O)(=O)O)c5ccccc5c4N)cc3)cc2)cc(S(=O)(=O)O)c2ccccc12
0.3%: nuclear beta-catenin stimulation ([1]; stimulation, at 2 µM)
inactive: nuclear beta-catenin stimulation ([1]; at 10 µM) -3.3% | insulin secretion stimulation [2] 2% | viability decrease [3] -26.6% | tube area decrease [4] 16.8% | GLP1 secretion stimulation [5] -1.7% | inhibition of viability [6] -132% | viability decrease (inhibition) [7] -0.2% | viability decrease (inhibition) [8] -66.6%

CC(=O)N1CCN(c2ccc(O)cc2)CC1
active: viability decrease [3] 73.5% | viability decrease (inhibition) [7] 101%
inactive: nuclear beta-catenin stimulation ([1]; at 10 µM) 1.7% | insulin secretion stimulation [2] -0.1% | tube area decrease [4] -25.3% | GLP1 secretion stimulation [5] 3.8% | inhibition of viability [6] 38.5% | viability decrease (inhibition) [8] 34.4%
-1.5%: nuclear beta-catenin stimulation ([1]; stimulation, at 2 µM)

CC(=O)Nc1ccc(OC(=O)c2ccccc2OC(C)=O)cc1
inactive: nuclear beta-catenin stimulation ([1]; at 10 µM) 0.6% | insulin secretion stimulation [2] 4.1% | viability decrease [3] 0.8% | tube area decrease [4] -15.2% | GLP1 secretion stimulation [5] -1.2% | inhibition of viability [6] -5.8% | viability decrease (inhibition) [7] -3% | viability decrease (inhibition) [8] -10.1%
14%: nuclear beta-catenin stimulation ([1]; stimulation, at 2 µM)

— PubChem BioAssay
